A structure can be active in one record and inactive in another. Active and inactive are the calls of the source. The calls were made as follows: active = hit-call score of the fitted dose curve at least 0.9, where 1 is the maximum; inactive = score below 0.9.
Assay: ATG_Sox_CIS: Attagene CIS-FACTORIAL HepG2 Assay for human SRY-box transcription factor (SOX) (AID 2282960)
Settings: HepG2 Attagene cis-factorial SOX reporter, mRNA; actives raise or lower the signal
Procedure: ATG_CIS is a cell-based, multiplexed-readout assay that uses HepG2, a human liver cell line, with measurements taken at 24 hours after chemical dosing in a 24-well plate.ATG_Sox_CIS is one of 52 assay component(s) measured or calculated from the ATG_CIS assay. It is designed to make measurements of mRNA induction, a form of inducible reporter, as detected with fluorescence intensity signals by Reverse transcription polymerase chain reaction (RT-PCR) and Capillary electrophoresis technology.Data from the assay component ATG_Sox_CIS was analyzed into 1 assay endpoint. This assay endpoint, ATG_Sox_CIS, was analyzed with bidirectional fitting relative to DMSO as the negative control and baseline of activity. Using a type of inducible reporter, measures of mRNA for gain or loss-of-signal activity can be used to understand the reporter gene at the transcription factor-level as they relate to the gene SOX1. Furthermore, this assay endpoint can be referred to as a primary readout, because this assay has produced multiple assay endpoints where this one serves a reporter gene function. To generalize the intended target to other relatable targets, this assay endpoint is annotated to the dna binding intended target family, where the subfamily is HMG box protein.
Human liver HepG2 cells are transiently transfected with multiple reporter transcription units (MRTUs) in 6-well plates using FuGene 6 reagent (Roche; 3 ml FuGene/1 mg DNA). The MRTU constructs are regulated by a cis-regulating element (promoter). […] A major difference between the CIS and TRANS system is that in CIS activities of endogenous TFs are measured, whereas the TRANS assay evaluates changes in activities of exogenous, chimeric NR-Gal4 proteins. […] At the end of 24 hour incubation, total RNA was isolated using TriZol reagent (Invitrogen). The isolated RNA is then reverse-transcribed using oligo(dT) primer and Mo-MLV reverse transcriptase (Invitrogen) with DNAse I (Ambion) treatment for 30 min. The one-tenth of the produced cDNA was amplified by PCR using Taq DNA polymerase (Invitrogen) and two reporter sequence-specific primers. The PCR products were fluorescently labeled by primer extension with 6-arboxyfluorescein (6-FAM) 5'-labeled reporter sequence-specific primer (2 min at 95 C, 20 s at 68 C and 10 min at 72 C) and these products were digested with 5U of HpaI (New England Biolabs) for 2h at 37 C. The fragments were purified using Qiaquick PCR columns (Qiagen), analyzed on an ABI 3130xL genetic analyzer (Applied Biosystems) with peak positions identified by using a set of X-rhodamine (ROX)-labeled MapMarker1000 molecular weight standards (BioVentures). The raw capillary electrophoresis data was processed using Attagraph software (Attagene).
In the case of O=C(O)C(F)(F)C(F)(F)C(F)(F)C(F)(F)C(F)(F)C(F)(F)C(F)(F)C(F)(F)C(F)(F)C(F)(F)C(F)(F)C(F)(F)C(F)(F)F, the outcome is reported as “inactive”.
In the case of C#C[C@]1(O)CC[C@H]2[C@@H]3CCc4cc(OC)ccc4[C@H]3CC[C@@]21C, the outcome is reported as “inactive”.
For COC(=O)CCC(F)(F)C(F)(F)C(F)(F)C(F)(F)F, the outcome was “inactive”.
In the case of O=C(O)C(F)(F)C(F)(F)C(F)(F)C(F)(F)C(F)(F)C(F)(F)C(F)(F)C(F)(F)C(F)(F)C(F)F, the outcome is reported as “inactive”.
In the case of c1ccc(B(c2ccccc2)c2ccccc2)cc1, the outcome is reported as “inactive”.
In the case of CC/C=C\CCOC(=O)c1ccccc1, the outcome is reported as “inactive”.
In the case of C=CC(=O)OCC(F)(F)C(F)(F)C(F)(F)C(F)(F)C(F)(F)C(F)(F)C(F)(F)F, the outcome is reported as “inactive”.
With O=C(O)C(F)(F)C(F)(F)C(F)(F)F the outcome was “inactive”.
With CN(C)Cc1ccccc1O the outcome was “inactive”.
With O=C(O)C(F)(OC(F)(F)C(F)(OC(F)(F)C(F)(OC(F)(F)C(F)(F)C(F)(F)F)C(F)(F)F)C(F)(F)F)C(F)(F)F (stereo not given) the outcome was “inactive”.
For FC(F)(Br)C(F)(F)C(F)(F)C(F)(F)C(F)(F)C(F)(F)Br, the outcome was “inactive”.
With C=CC(F)(F)C(F)(F)C(F)(F)C(F)(F)C(F)(F)C(F)(F)C(F)(F)C(F)(F)C=C the outcome was “inactive”.
In the case of FC(F)(F)C(F)(F)C(F)(F)N(C(F)(F)C(F)(F)C(F)(F)F)C(F)(F)C(F)(F)C(F)(F)F, the outcome is reported as “inactive”.
With CCc1ccc(C(c2ccc(CC)cc2)C(Cl)Cl)cc1 the outcome was “inactive”.
With FC(F)(F)C(F)(F)C(F)(F)C(F)(F)C(F)(F)C(F)(F)CC1CO1 (stereo not given) the outcome was “inactive”.
With C=C(C)C(=O)OCCC(F)(F)C(F)(F)C(F)(F)C(F)(F)C(F)(C(F)(F)F)C(F)(F)F the outcome was “inactive”.
With CCCCCCCOC(=O)c1ccccc1C(=O)OCCCCCCC the outcome was “inactive”.
With C(=C(c1ccccc1)c1ccccc1)c1ccccc1 the outcome was “inactive”.
In the case of c1ccc(-c2ccccc2-c2ccccc2)cc1, the outcome is reported as “inactive”.
In the case of CCCCCCC(C)OC(=O)CCCCC(=O)OC(C)CCCCCC (stereo not given), the outcome is reported as “inactive”.
For O=S(=O)(OCC(F)F)C(F)(F)F, the outcome was “inactive”.
With OCC(F)(F)C(F)(F)C(F)(F)C(F)(F)C(F)(F)C(F)F the outcome was “inactive”.
In the case of Cc1cccc(N(C)C)c1, the outcome is reported as “inactive”.
With OCC(F)(F)C(F)(F)C(F)(F)F the outcome was “inactive”.
For Nc1ccc([N+](=O)[O-])cc1O, the outcome was “inactive”.
In the case of CC(C)(C)c1ccc(OC2CCCCC2O)cc1 (stereo not given), the outcome is reported as “inactive”.
With O=C(OCCOCCOCCOC(=O)c1ccccc1)c1ccccc1 the outcome was “inactive”.
With FC(F)(F)C(F)(F)C(F)(F)C(F)(F)CCI the outcome was “inactive”.
For CC(C)OC(=O)c1ccccc1C(=O)OC(C)C, the outcome was “inactive”.
For C=CC(=O)OCC(F)(F)C(F)(F)C(F)(F)C(F)(F)COC(=O)C=C, the AC50 was 56.2 µM (active).
With CCN(CC)c1ccc2c(C)cc(=O)oc2c1 the outcome was “inactive”.
In the case of O=C(CC(=O)C(F)(F)C(F)(F)F)C(F)(F)F, the outcome is reported as “inactive”.
For O=C(O)C(F)(F)C(F)(F)C(F)(F)C(F)(F)C(F)(F)C(F)(F)C(F)(F)C(F)(F)C(F)(F)C(F)(F)C(F)(F)C(F)(F)F, the outcome was “inactive”.
With Oc1ccc(Nc2ccccc2)cc1 the outcome was “inactive”.
With CNC(=S)NC the outcome was “inactive”.
In the case of OCCCC(F)(F)C(F)(F)C(F)(F)C(F)(F)C(F)(F)C(F)(F)C(F)(F)F, the AC50 is reported as 68.9 µM (active) and the outcome is reported as “inactive”.
In the case of O=C(O)C(F)(F)C(F)(F)OC(F)(F)F, the outcome is reported as “inactive”.
In the case of COC(OC(C)=O)c1ccccc1 (stereo not given), the outcome is reported as “inactive”.
With CCO[Si](CCC(F)(F)C(F)(F)C(F)(F)C(F)(F)C(F)(F)C(F)(F)F)(OCC)OCC the outcome was “inactive”.

Source: PubChem BioAssay (EPA / NIEHS)
